Results filed as inconclusive are left out. Calls of active or inactive are those of the source. Unless noted, calls follow the shape of the dose curve; as a rule, active = well fitted curve in the direction sought with a large enough effect; inconclusive = small, poorly fitted or top-dose-only effect, or another doubt; inactive = no such curve, though single readings can be large; an effect the other way counts as inactive or inconclusive.
Key:
[1] = target: alpha-glucosidase (Oryza sativa, rice) (UniProt Q653V4); test: Counterscreen for Glucocerebrosidase Inhibitors: qHTS Assay for Rice alpha-Glucosidase at pH 5.0 (AID 997);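 also: 0% = full activity with enzyme and -100% = basal without enzyme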
Summary of the method: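 Endpoint fluorogenic assay at pH 5.0: compounds (0.7 nM to 77 uM) titrated against 4 nM rice enzyme and 400 uM 4-MU-alpha-glucoside for 20 min at room temperature; NaOH/glycine stop, read ex 365/em 440 nm, Hill-fitted AC50.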

[2] = qHTS Assay for Lipid Storage Modulators (AID 1519; calls by dose curve; also: potency is read from the fitted curve at half-maximal effect; as to activity change, negative = inhibition: % is scaled to controls: 0 for no effect and ±100 for the full control effect); conditions: Drosophila S3 cells, BODIPY lipid droplet/cell ratio, laser cytometry, cells loaded with oleic acid; for activity change, negative = inhibition: at 57.5 µM (top of the series)
Summary of the method: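 Cells seeded at 5,000 per well were treated with compounds over a concentration series and loaded with oleic acid (400 uM, as added). Lipid droplet fluorescence (488 nm excitation, 500-530 nm channel) was read by laser-scanning cytometry and normalized to 20 uM Triacsin C.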

[3] = target: DNA repair nuclease/redox regulator APEX1 (Homo sapiens) (UniProt P27695); test: qHTS Validation Assay for Inhibitors of the Human Apurinic/apyrimidinic Endonuclease 1 (APE1) (AID 1705;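 also: TAMRA fluorescence gain over two minutes as APE1 cuts a quenched THF abasic duplex; % is scaled to controls: 0 for no effect and ±100 for the full control effect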)
Chain of DNA repair nuclease/redox regulator APEX1 (Homo sapiens) (P27695 whole entry, looked up): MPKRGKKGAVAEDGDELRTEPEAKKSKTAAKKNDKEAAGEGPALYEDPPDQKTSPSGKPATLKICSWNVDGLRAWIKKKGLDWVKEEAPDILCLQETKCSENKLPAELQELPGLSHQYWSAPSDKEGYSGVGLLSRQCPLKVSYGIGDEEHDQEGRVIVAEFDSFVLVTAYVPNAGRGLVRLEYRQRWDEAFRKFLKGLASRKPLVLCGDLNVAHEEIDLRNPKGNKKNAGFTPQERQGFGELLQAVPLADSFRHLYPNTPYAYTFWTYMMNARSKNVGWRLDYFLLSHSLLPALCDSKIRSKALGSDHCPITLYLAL
Summary of the method: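 Read-out: TAMRA fluorescence (525 nm ex, 598 nm em) from cleavage of a quenched THF abasic-site duplex, 50 nM final; activity taken as intensity change between third and first of three reads 60 s apart.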

[4] = target: Endonuclease 4 (Escherichia coli (strain K12)) (UniProt P0A6C1); test: Counterscreen for APE1 Inhibitors: qHTS Validation Assay for Inhibitors of Endonuclease IV (AID 1708); also: % is scaled to controls: 0 for no effect and ±100 for the full control effect
Summary of the method: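 Conditions: 2 nM enzyme, 50 nM TAMRA/BHQ-2 substrate, pH 7.5 Tris buffer with 2 mM MgCl2, RT. Compound preincubation 15 min; readout three fluorescence reads 60 s apart, third-minus-first.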

[5] = qHTS for differential inhibitors of proliferation of Plasmodium falciparum line 7G8 (AID 1815);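 also: parasite growth measured after three days of incubation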; also: potency is read from the fitted curve at half-maximal effect;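 as to activity change, negative = inhibition: plate controls were vehicle wells for no effect and reference inhibitor wells for full effect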
[6] = qHTS for differential inhibitors of proliferation of Plasmodium falciparum line GB4 (AID 1816); conditions: Potency: Plasmodium falciparum GB4 proliferation inhibition;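 also: parasite growth measured after 72 h incubation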; also: potency is read from the fitted curve at half-maximal effect;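 as to activity change, negative = inhibition: 0% = vehicle DMSO and -100% = reference inhibitor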
[7] = qHTS for differential inhibitors of proliferation of Plasmodium falciparum line 3D7 (AID 1876); also: potency is read from the fitted curve at half-maximal effect
[8] = qHTS for differential inhibitors of proliferation of Plasmodium falciparum line D10 (AID 1877);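 also: parasites grown with compound for 72 h before DNA staining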; also: potency is read from the fitted curve at half-maximal effect;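 as to activity change, negative = inhibition: plate controls were vehicle wells for no effect and reference inhibitor wells for full effect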
[9] = qHTS for differential inhibitors of proliferation of Plasmodium falciparum line Dd2 (AID 1882); conditions: Potency: Plasmodium falciparum Dd2 proliferation inhibition; also: nearly all actives have a fitted effect of over 65% in size; also: potency is read from the fitted curve at half-maximal effect;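 as to activity change, negative = inhibition: plate controls were DMSO vehicle for no effect and 0.29 µM artemisinin for full effect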
Summary of the method: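 SYBR Green DNA fluorescence (ex 485, em 535 nm) after overnight lysis quantifies parasite growth; compound exposure lasted 72 h at 37 C on infected red cells at 2.5% hematocrit, 0.3% parasitemia (final). Artemisinin 0.29 uM and vehicle wells define normalization.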

[10] = qHTS for differential inhibitors of proliferation of Plasmodium falciparum line W2 (AID 1883); conditions: Potency: Plasmodium falciparum W2 proliferation inhibition;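 also: parasites grown with compound for 72 h before lysis and staining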; also: potency is read from the fitted curve at half-maximal effect;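 as to activity change, negative = inhibition: 0% = vehicle wells and -100% = control inhibitor wells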
[11] = qHTS for differential inhibitors of proliferation of Plasmodium falciparum line HB3 (AID 1886); conditions: Potency: Plasmodium falciparum HB3 proliferation inhibition;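 also: parasites grown with compound for 72 h before SYBR Green readout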; also: potency is read from the fitted curve at half-maximal effect;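 as to activity change, negative = inhibition: plate controls were vehicle for no effect and reference inhibitor for full effect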
[12] = target: Ferritin light chain (Equus caballus) (UniProt P02791); test: qHTS Validation Assay for Identification of Novel General Anesthetics (AID 2323); also: % is scaled to controls: 0 for no effect and ±100 for the full control effect
Chain of Ferritin light chain (Equus caballus) (P02791 2-175 limits assumed): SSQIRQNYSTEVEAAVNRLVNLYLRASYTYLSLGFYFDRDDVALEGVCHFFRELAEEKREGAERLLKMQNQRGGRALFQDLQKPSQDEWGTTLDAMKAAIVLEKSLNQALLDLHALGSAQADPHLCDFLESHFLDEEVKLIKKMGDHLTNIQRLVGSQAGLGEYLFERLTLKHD
Summary of the method: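 10 uM horse-spleen apoferritin + 1-AMA (50% saturated, PBS); cpd pin-transferred, 10 min RT. Ex 380/Em 535 nm endpoint. Activity normalized between free 1-AMA and 1-AMA/apoferritin; 4-parameter Hill fit of concentration-response.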

[13] = target: ATP-dependent DNA helicase Q1 (Homo sapiens) (UniProt P46063); test: qHTS Validation Assay for Inhibitors of RecQ-Like Dna Helicase 1 (RECQ1) (AID 2353);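 also: plate controls were DMSO vehicle for no effect and enzyme-free control for full effect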
Chain of ATP-dependent DNA helicase Q1 (Homo sapiens) (P46063 whole entry, looked up): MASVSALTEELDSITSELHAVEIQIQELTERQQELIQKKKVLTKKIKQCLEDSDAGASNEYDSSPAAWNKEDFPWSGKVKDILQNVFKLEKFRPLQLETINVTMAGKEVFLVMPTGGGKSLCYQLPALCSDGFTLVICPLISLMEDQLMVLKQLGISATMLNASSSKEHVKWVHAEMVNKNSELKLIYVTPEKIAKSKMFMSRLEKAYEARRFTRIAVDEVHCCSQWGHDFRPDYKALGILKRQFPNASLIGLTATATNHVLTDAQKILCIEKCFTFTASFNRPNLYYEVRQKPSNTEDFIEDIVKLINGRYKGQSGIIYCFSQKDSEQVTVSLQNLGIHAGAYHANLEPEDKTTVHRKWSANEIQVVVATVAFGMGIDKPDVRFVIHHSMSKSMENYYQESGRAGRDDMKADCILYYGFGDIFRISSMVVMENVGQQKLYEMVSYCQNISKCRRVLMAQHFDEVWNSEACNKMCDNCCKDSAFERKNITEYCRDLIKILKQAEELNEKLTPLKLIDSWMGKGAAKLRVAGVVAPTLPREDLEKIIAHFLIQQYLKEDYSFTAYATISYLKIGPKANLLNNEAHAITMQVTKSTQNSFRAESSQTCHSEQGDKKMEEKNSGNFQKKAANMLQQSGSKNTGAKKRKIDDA
Summary of the method: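 RECQ1T1 50 nM; forked duplex (20 bp + 30-nt ss tails) 200 nM, ATP 2 mM final; pH 8.0, 2 mM MgCl2, 2.5 ug/ml poly(dI-dC); 15 min compound preincubation; discontinuous kinetic read over 2 h at RT.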

[14] = qHTS Assay for Modulators of Human Peripheral Myelin Protein 22 (PMP22) Expression/Activity (AID 1967; active = well fitted curve in the direction sought with a large enough effect in the signal ratio; the % refers to the signal ratio;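 also: 0% = untreated cells and 100% end not stated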)
Summary of the method: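 Mouse MSC80 Schwann line, Pmp22 promoter–CBG68 reporter, EF-alpha–CBR internal control. 24h compound exposure, 37 °C/5% CO2, DMEM + 10% FBS. Readout: corrected green/red luminescence ratio, normalized to untreated cells; concentration-response curves fitted and classified.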

[15] = Counterscreen for APE1 Inhibitors: Fluorescent Dye Displacement Validation Assay (AID 1707);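 also: plate controls were ThO with dsDNA and no compound for no effect and ThO without dsDNA for full effect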
Summary of the method: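 Counterscreen flags promiscuous DNA binders: compounds displacing ThO from duplex DNA (abasic THF site, 50 nM) reduce 540 nm emission (480 nm excitation). ThO 250 nM final; Tris-HCl pH 7.5 with NaCl, MgCl2 and Tween-20.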

[16] = target: RecQ-like DNA helicase BLM (Homo sapiens) (UniProt P54132); test: qHTS Validation Assay for Inhibitors of Bloom's syndrome helicase (BLM) (AID 2364);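 also: plate controls were DMSO vehicle for no effect and enzyme-free control for full effect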
Chain of RecQ-like DNA helicase BLM (Homo sapiens) (P54132 whole entry, looked up): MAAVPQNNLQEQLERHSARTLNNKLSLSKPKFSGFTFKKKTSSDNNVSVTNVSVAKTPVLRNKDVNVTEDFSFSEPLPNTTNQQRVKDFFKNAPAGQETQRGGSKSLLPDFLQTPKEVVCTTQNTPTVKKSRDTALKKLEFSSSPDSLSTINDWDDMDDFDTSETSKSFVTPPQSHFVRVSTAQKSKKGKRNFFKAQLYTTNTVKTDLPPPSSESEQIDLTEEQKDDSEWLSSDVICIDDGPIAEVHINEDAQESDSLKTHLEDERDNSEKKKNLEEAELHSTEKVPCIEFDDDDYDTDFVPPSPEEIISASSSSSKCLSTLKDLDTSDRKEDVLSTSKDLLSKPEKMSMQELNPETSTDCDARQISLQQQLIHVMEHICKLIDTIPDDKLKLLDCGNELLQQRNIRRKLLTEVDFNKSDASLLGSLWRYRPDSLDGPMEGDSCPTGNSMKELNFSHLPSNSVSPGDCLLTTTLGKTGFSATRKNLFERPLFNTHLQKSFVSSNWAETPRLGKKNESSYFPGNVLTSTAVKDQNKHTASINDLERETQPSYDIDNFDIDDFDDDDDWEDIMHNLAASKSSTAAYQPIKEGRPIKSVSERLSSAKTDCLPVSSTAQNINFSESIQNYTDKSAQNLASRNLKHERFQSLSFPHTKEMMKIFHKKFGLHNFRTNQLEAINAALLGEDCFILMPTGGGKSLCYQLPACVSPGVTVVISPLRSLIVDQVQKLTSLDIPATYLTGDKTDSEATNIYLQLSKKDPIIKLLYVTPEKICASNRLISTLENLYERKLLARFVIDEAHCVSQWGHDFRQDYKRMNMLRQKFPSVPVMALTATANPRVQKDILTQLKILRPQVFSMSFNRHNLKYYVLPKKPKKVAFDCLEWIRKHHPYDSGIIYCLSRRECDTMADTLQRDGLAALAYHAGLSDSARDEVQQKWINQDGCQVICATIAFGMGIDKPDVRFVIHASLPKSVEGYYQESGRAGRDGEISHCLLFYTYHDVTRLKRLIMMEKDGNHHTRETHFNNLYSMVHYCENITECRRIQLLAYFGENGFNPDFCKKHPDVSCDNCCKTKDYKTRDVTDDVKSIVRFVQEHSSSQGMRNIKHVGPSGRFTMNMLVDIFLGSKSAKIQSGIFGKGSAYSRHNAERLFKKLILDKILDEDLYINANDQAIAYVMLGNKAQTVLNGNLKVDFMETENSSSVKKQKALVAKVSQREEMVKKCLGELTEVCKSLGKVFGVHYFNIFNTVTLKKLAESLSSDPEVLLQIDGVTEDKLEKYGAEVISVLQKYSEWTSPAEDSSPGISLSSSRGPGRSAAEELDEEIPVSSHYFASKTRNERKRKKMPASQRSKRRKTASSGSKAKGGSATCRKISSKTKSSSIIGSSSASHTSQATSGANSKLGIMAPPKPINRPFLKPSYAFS
Summary of the method: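 50 nM BLM preincubated 15 min at room temperature with compound in pH 8.0 Tris buffer containing 2.5 ug/ml poly(dI-dC); started with 200 nM TAMRA/BHQ-2 forked duplex and 2 mM ATP (final). Unwinding read as TAMRA fluorescence increase, two reads 2 h apart.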

[17] = Validation of Assay for Modulators of Lamin A Splicing (AID 1459; active = well fitted curve in the direction sought with a large enough effect in the signal ratio; the % refers to the signal ratio;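 also: cells exposed to compound for two days before reading; 0% is about no effect; ratio rise marks activators and ratio drop marks inhibitors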)
Summary of the method: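 Readout: ratio of GFP (500-530 nm) to RFP (575-640 nm) total object intensity by 488 nm laser-scanning cytometry after 48 hrs. Cells were HeLa S3 clones carrying lamin A-EGFP minigene plus DsRed2 viability reporter; vehicle 0.5% DMSO final.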

[18] = measured here: cell count channel max response
[19] = measured here: lipid channel max response

C[N+](C)(C)CC=O
50.2%: max response [2, 18]
inactive: outcome [1] | activity change, negative = inhibition [2] -0.649% | Potency [3] | Potency [4] | Potency [5] | Potency [6] | Potency [7] | Potency [8] | Potency [9] | Potency [10] | Potency [11] | Potency [12] | Potency [13]
40.1%: max response [2, 19]

CCCc1c(OCCCOc2ccc(OCC(=O)O)cc2)ccc(C(C)=O)c1O
51.4%: max response [2, 19]
51.1%: max response [2, 18]
inactive: outcome [1] | activity change, negative = inhibition [2] 1% | Potency [3] | Potency [5] | Potency [6] | Potency [7] | Potency [8] | Potency [9] | Potency [10] | Potency [11] | outcome [14] | Potency [12] | Potency [13]

CCC1(O)CC2CN(CCc3c([nH]c4ccccc34)[C@@](C(=O)OC)(c3cc4c(cc3OC)N(C=O)C3[C@]45CCN4CC=C[C@@](CC)([C@@H](OC(C)=O)[C@]3(O)C(=O)OC)[C@H]45)C2)C1 (stereo partly drawn)
inactive: activity change, negative = inhibition [2] 2.35% | Potency [3] | Potency [15] | Potency [12] | Potency [13]
-1.21%: max response [2, 18]
2.17%: max response [2, 19]
active: Potency [5] 0.794 µM | Potency [7] 0.0631 µM | Potency [8] 0.224 µM | Potency [9] 0.1 µM | Potency [10] 0.0501 µM | Potency [11] 1.78 µM

CN(C)S(=O)(=O)c1ccc2c(c1)/C(=C/c1cc3c([nH]1)CCCC3)C(=O)N2
active: Potency [2] 28.2 µM | Potency [5] 4.47 µM | Potency [6] 5.01 µM | Potency [7] 3.55 µM | Potency [8] 3.55 µM | Potency [9] 7.08 µM | Potency [10] 3.55 µM | Potency [11] 3.98 µM
inactive: outcome [1] | Potency [3] | Potency [15] | Potency [4] | Potency [13]
59.5%: max response [2, 18]
-52.8%: max response [2, 19]

CC1CNCCN1S(=O)(=O)c1cccc2cnccc12 (stereo not drawn)
3.07%: max response [2, 18]
3.63%: max response [2, 19]
inactive: activity change, negative = inhibition [2] -0.941% | Potency [3] | Potency [15] | Potency [4] | Potency [7] | Potency [8] | Potency [11] | Potency [12] | Potency [13] | Potency [16]
active: Potency [6] 12.6 µM | Potency [10] 7.08 µM

CCCCOc1cc(CC2CNC(=O)N2)ccc1OC (stereo not drawn)
inactive: activity change, negative = inhibition [2] 7.3% | Potency [3] | Potency [15] | Potency [4] | Potency [7] | Potency [8] | Potency [9] | Potency [11] | outcome [14] | Potency [12] | Potency [13] | Potency [16]
28.9%: max response [2, 18]
40.3%: max response [2, 19]

CC(=O)N[C@@H](Cc1c[nH]c2ccccc12)C(=O)OCc1cc(C(F)(F)F)cc(C(F)(F)F)c1
-17.3%: max response [2, 19]
inactive: outcome [1] | activity change, negative = inhibition [2] -1.99% | Potency [6] | Potency [7] | Potency [8] | Potency [9] | Potency [10] | Potency [11] | outcome [14] | Potency [13]
-16.3%: max response [2, 18]

CC#CCOC(=O)c1c(C)nc2sc3c(c2c1N)CCC(O)C3 (stereo not drawn)
5.64%: max response [2, 18]
inactive: activity change, negative = inhibition [2] -1.83% | Potency [3] | Potency [4] | Potency [8] | Potency [9] | Potency [11] | Potency [13]
active: Potency [7] 11.2 µM
4.05%: max response [2, 19]

CC(N)(Cc1ccc(O)c(O)c1)C(=O)O (stereo not drawn)
inactive: outcome [17] | Potency [15] | Potency [4] | Potency [5] | Potency [7] | Potency [8] | Potency [9] | Potency [11] | Potency [12] | Potency [13]

From PubChem BioAssay (NCATS)
